# Most compounds without a hit are left out; they make up all but 8.9% or so of the library.
# DRD3 agonist = qHTS of D3 Dopamine Receptor Agonist: qHTS; D3R DiscoveRx beta-arrestin cells, luminescence, 90 min; 0.58% of 410,000 active; max activation, %; AID 652048, 2013; in the data active = max activation above about 30%; note: 0% is about no effect
# Target sequence (P35462 whole entry, looked up): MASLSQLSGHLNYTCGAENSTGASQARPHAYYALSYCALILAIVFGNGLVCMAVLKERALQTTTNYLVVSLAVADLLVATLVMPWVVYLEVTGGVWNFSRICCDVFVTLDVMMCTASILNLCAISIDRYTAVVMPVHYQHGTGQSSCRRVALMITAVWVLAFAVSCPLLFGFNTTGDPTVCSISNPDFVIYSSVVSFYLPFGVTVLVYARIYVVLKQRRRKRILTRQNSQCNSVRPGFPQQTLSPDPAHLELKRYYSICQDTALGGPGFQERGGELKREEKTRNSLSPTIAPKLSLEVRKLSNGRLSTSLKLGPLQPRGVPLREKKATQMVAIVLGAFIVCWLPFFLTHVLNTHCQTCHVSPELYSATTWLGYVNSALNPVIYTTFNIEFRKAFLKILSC
#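 Agonist-mode cell screen: cells plated at 1500/well and incubated overnight at 37 °C, then exposed to library compounds for 90 min at 37 °C. Detection reagent was added for 30–60 min at room temperature, and luminescence was read.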
# MCF10A rereplic = A quantitative high throughput screen for small molecules that induce DNA re-replication in MCF 10a normal breast cells; MCF 10A DNA re-replication, Hoechst nuclear intensity, 48 h; Potency, µM (series often up to 46.1 µM), without a hit: at the top dose activity, positive = re-replication, hits mostly activators; 2.9% of 350,000 active; AID 624296, 2012; note: potency is the fitted concentration of half-maximal effect; % of control where 0% means no effect; nearly all actives have a fitted effect of over 50% in size
# KB-3-1 cytotox = qHTS assay for MDR1-selective chemotherapeutics: Primary screen using the parental adenocarcinoma cell KB-3-1 | Potency, µM (highest dose often 46.1 µM), hits mostly cytotoxic | KB-3-1 viability, CellTiter-Glo ATP luminescence, 72 h | 1.4% of 400,000 active; note: potency is the fitted concentration of half-maximal effect; % is set by controls: 0 for no effect and ±100 for the full control effect; nearly all actives have a fitted effect of over 60% in size
#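 Cells are dispensed, compounds pinned in, plates held at 37 °C for 72 h, then CellTiter-Glo is added and luminescence read after 10 minutes. Cell line: parental KB-3-1 in phenol-red-free DMEM, 10% FBS.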
# SW480 rereplic = A quantitative high throughput screen for small molecules that induce DNA re-replication in SW480 colon adenocarcinoma cells. SW480 DNA re-replication, Hoechst DNA content imaging, 48 h. Potency, µM (titrated, usually from 46.1 µM), without a hit: at the top dose re-replication activation, most hits filed as activators. 1.8% of 340,000 active. AID 624297, 2012; note: potency is the fitted concentration of half-maximal effect; % of control where 0% means no effect; nearly all actives have a fitted effect of over 55% in size
#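 Readout is total intensity of Hoechst-stained nuclei, excited at 405 nm and collected at 500-530 nm. Compound treatment lasted 48 hr at 37 C in 5% CO2 before staining.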
# DRD3 antagonist = qHTS of D3 Dopamine Receptor Antagonist: qHTS; D(3) dopamine receptor (Homo sapiens), P35462; D3R cells, DiscoveRx beta-arrestin luminescence, antagonist mode; active compounds read low; max response, negative = inhibition, %; 2.5% of 360,000 active; in the data active = max response below about -50%; inconclusive = no clear call, values can overlap the other calls; note: % is set by controls: 0 for no effect and ±100 for the full control effect
#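 Cells expressing the human receptor were seeded at 1500 cells/well, incubated overnight at 37 degrees C in 5% CO2, then exposed to library compounds with dopamine controls for 90 minutes at 37 degrees C before luminescent detection.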
# KB-V1 MDR tox = qHTS assay for MDR1-selective chemotherapeutics: Primary screen using the drug-selected MDR subline cells KB-V1 | KB-V1 MDR cells viability, CellTiter-Glo, 72 h | AID 1347076, 2019 | 3.4% of 400,000 active | Potency, µM (titrated, usually from 46.1 µM), hits mostly cytotoxic; note: potency is the fitted concentration of half-maximal effect; % is set by controls: 0 for no effect and ±100 for the full control effect; nearly all actives have a fitted effect of over 60% in size
#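 Following 72 h at 37 degrees C with compound, KB-V1 cell viability was read by CellTiter-Glo luminescence, medium being phenol-red-free DMEM plus 10% FBS; concentration-response parameters came from normalized, curve-fitted qHTS data.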
# An asterisk follows results filed as active; i = inactive; ? = inconclusive; nt = not tested or not shown. Unless noted, calls come from the whole dose curve; as a rule, active = well fitted curve in the direction sought with a large enough effect; inconclusive = small, poorly fitted or top-dose-only effect, or another doubt; inactive = no such curve, though single readings can be large; an effect the other way counts as inactive or inconclusive.
SMILES,DRD3 agonist,MCF10A rereplic,KB-3-1 cytotox,SW480 rereplic,DRD3 antagonist,KB-V1 MDR tox
Cc1ccc(-c2nc(NCCCO)c3ccccc3n2)cc1,0.5,9.5%,i,3.5%,-4.4,?
CCOC(=O)c1cnc2ccc(OC)cc2c1Nc1ccc2c(c1)OCCO2,0.1,22.8%,?,9.4%,-70.1*,?
CCCCNC(=O)Nc1ccnn1C1CCCCC1,-7.2,-13.7%,i,-17.2%,-76.1*,i
COc1ccc(C(NC(=O)C2CCN(CCOc3ccc(F)cc3)CC2)c2cccs2)cc1 (stereo unspecified),-24.0,nt,i,nt,-68.3*,i
Cc1ccn2c(CNCC3OCCc4ccccc43)c(C(=O)N3CCCCCC3)nc2c1 (stereo unspecified),-12.7,-1.9%,i,-1.2%,-80.9*,i
CCCCn1c(=N)n(CCCOc2ccc(F)cc2)c2ccccc21,2.1,nt,nt,nt,nt,nt
CC(C)(C)c1cc(NC(=O)Nc2ccc(Br)cc2Cl)no1,3.2,?,i,8.0%,30.3,i
OCCC1CN(Cc2cnc(-c3cccc4ccccc34)nc2)CCN1C1CCCCC1 (stereo unspecified),-7.8,9.0%,i,1.84µM*,-11.8,i
CCCn1c(SCC(=O)Nc2ccccc2C(=O)OC)nc2c1c(=O)n(C)c(=O)n2C,4.0,1.5%,i,-8.7%,6.2,5.01µM*
CCC(CC)C(=O)N(C)c1c(C)nc2c(OCCOc3ccc(F)cc3)cccn12,14.5,nt,i,nt,14.7,i
O=C(NCCN1CCN(c2ccccc2)CC1)Nc1ccccc1Br,9.1,-17.4%,i,?,-78.6*,i
O=C(NCCN1CCCCC1)Nc1cccc(Cl)c1Cl,-25.3,0.2%,i,-4.1%,?,i
COc1ccc(C2(C)NC(=O)N(CC(=O)NCCC3=CCCCC3)C2=O)cc1OC (stereo unspecified),-10.5,2.7%,i,-9.3%,-17.8,i
CC1CCN(C(=O)CSc2nnc(-c3cc4ccccc4cc3O)n2Cc2ccco2)CC1,-6.2,7.2%,?,15.4%,-26.7,3.66µM*
CCOC(=O)/C(=N\Nc1ccccc1)P(=O)(c1ccccc1)c1ccccc1,-4.6,2.5%,i,-14.1%,-9.1,11.6µM*
Cc1c(C(=O)Nc2nccs2)oc2ccc(F)cc12,-2.0,-3.3%,i,1.6%,9.2,i
COCCNC(=O)C(=O)Nc1c2c(nn1-c1ccccc1)CS(=O)(=O)C2,-4.1,nt,i,nt,nt,i
Cc1ccc(C)c(N2CCN(C(=S)Nc3ccc4nc(N5CCN(C)CC5)cc(C)c4c3)CC2)c1,-17.9,?,?,-14.0%,?,i
O=C(Nc1ccc2c(c1)OCCO2)C(CCc1ccccc1)N1CCC(Cc2ccccc2)CC1 (stereo unspecified),-13.8,nt,i,nt,-69.1*,23.1µM*
C/C(=N/NC(=O)c1cccs1)c1ccc(NC(=O)COc2ccc(Cl)cc2Cl)cc1,-3.2,6.51µM*,i,9.2µM*,-2.6,i
Cc1cccc(Cn2ncc(Cl)c(Cl)c2=O)c1,-40.3,13µM*,?,5.8µM*,-21.3,20.6µM*
Cc1sc2nc(SCc3ccc(C(=O)O)cc3)n(Cc3ccco3)c(=O)c2c1C,83.9*,-2.7%,i,-13.7%,146.1,i
Cc1ccc(CNC(=O)CN2C(=O)C3(SCC(=O)N3c3cc(C)cc(C)c3)c3ccccc32)cc1 (stereo unspecified),6.7,nt,nt,nt,nt,nt
CCCc1nnc(SCC(=O)N2CCCC(C)C2)n1CCCOC (stereo unspecified),1.1,2.2%,i,-4.1%,12.1,i
COc1cc(C(C)=O)ccc1OCC(O)CN1CCN(c2ccccn2)CC1 (stereo unspecified),77.9*,12.3%,i,-0.5%,7.5,i
SMILES,DRD3 agonist,MCF10A rereplic,KB-3-1 cytotox,SW480 rereplic,DRD3 antagonist,KB-V1 MDR tox
COc1ccc(-c2cc(C(C)=O)c(C)n2CCC(=O)Nc2cc(Cl)ccc2C)cc1,-15.9,nt,i,nt,nt,?
O=C(NCc1cccnc1)NC(=O)c1ccc(Cl)cc1,-5.1,18.7%,i,-7.1%,0.7,i
OCCn1c(-c2ccc3c(c2)OCO3)csc1=Nc1ccccc1,12.0,?,?,-1.3%,-70.3*,i
CCN(CC)c1ccc(NC(=O)C2CCN(S(=O)(=O)c3c(C)noc3/C=C/c3ccccc3F)CC2)c(C)c1,6.3,nt,nt,nt,nt,nt
CCOC(=O)N1CCC(NC(=O)c2ccc3c(c2)N(Cc2cc(C)ccc2C)C(=O)c2ccccc2S3(=O)=O)CC1,-5.5,nt,nt,nt,nt,nt
C=CCn1c(SCc2c(C)noc2C)nc2ccccc2c1=O,-11.0,7.31µM*,?,0.651µM*,-20.1,?
CCN(CC)c1ccc2nc3ccccc3[n+](CC)c2c1,-24.1,11.6µM*,3.66µM*,3.66µM*,-64.8*,9.2µM*
O=C(Nc1ccccc1)c1cc([N+](=O)[O-])ccc1Cl,18.3,2.0%,i,-9.7%,32.4,i
COc1cc(CCC(=O)Nc2nnc(C)s2)cc(OC)c1OC,-14.2,10.3µM*,?,6.51µM*,2.6,?
COCCCNS(=O)(=O)c1ccc(N2CCCCS2(=O)=O)cc1,8.4,nt,i,nt,nt,i
COc1cc(CCC(=O)Nc2ccc(Cl)c(C(F)(F)F)c2)cc(OC)c1OC,4.0,16.7%,i,1.7%,26.4,16.4µM*
CCOC(=O)c1sc(NC(=O)c2nc(SCC)ncc2Cl)c(C(=O)OCC)c1C,-10.9,nt,i,nt,nt,i
COc1ccc(COc2ccsc2C(=O)Nc2ccc(Cl)cc2)cc1,4.4,18.4µM*,i,?,37.3,9.2µM*
CCOC(=O)c1cnc2c(OC)cccc2c1Nc1ccc2c(c1)OCCO2,-2.4,?,?,?,-13.6,13µM*
Cn1c(/C=N/Nc2nc3ccccc3[nH]2)nc2ccccc21,-11.3,7.6%,?,?,-23.3,i
O=C(NCc1ccccc1Cl)C1CCCN(C(=O)c2cnn(-c3ccc(F)cc3)c2-n2cccc2)C1 (stereo unspecified),3.8,nt,?,nt,nt,16.4µM*
CCN(C1CCCCC1)S(=O)(=O)c1ccc(S(=O)(=O)N2CCN(CCC#N)CC2)cc1,-3.0,-2.4%,i,7.0%,-53.3*,i
C(=N\Nc1nc(Nc2ccccc2)nc(N2CCOCC2)n1)/c1c[nH]c2ccccc12,4.9,16.4µM*,?,0.82µM*,-62.4*,23.1µM*
COc1ccc(CNc2nc(NC(C)=O)nn2-c2ccccc2)cc1,6.7,-14.2%,i,15.9%,-11.6,i
Cc1ccc(NS(=O)(=O)c2cc(N)ccc2Cl)c(C)c1,8.1,5.7%,i,0.8%,-4.4,i
CC1(C)O[C@H]2[C@@H](O1)[C@@H](C(=O)Nc1ccccc1C(F)(F)F)O[C@@H]1OC(C)(C)O[C@@H]12,-5.3,nt,i,nt,nt,?

# Screening results as filed in PubChem.
